# S16 F2sN tox: S16 Schwann cell cytotoxicity; actives 0.48% (n = 43,000); Potency, µM (highest dose often 57.5 µM), most hits filed as cytotoxic; S16 Pmp22-F2sN Schwann cells viability, CellTiter-Glo, 24 h; also: nearly all actives have a fitted effect of over 65% in size
#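 S16 Schwann cells carrying the Pmp22-F2sN reporter, seeded in 1536-well format, were exposed to library compounds for 24 h at 37C. Viability was read as CellTiter-Glo luminescence after 15 min at room temperature.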
# OvCa metastasis: blocks SKOV3ip1 adhesion and invasion in omental model; SKOV3ip1-GFP adhesion/invasion on 3D omental model, fluorescence; Potency, µM (doses to about 45.8 µM), usual class: inhibitors; actives 0.1% (n = 46,000); also: nearly all actives have a fitted effect of over 65% in size
#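 A 3D layer of primary human omental fibroblasts, mesothelial cells, fibronectin and collagen I, grown 48 hr, received SKOV3ip1-GFP cells in serum-free medium plus compounds at 0.36-46 umol/L. After 2 hr RT and 16 hr 37 C, fixed adherent GFP cells were counted; normalized to DMSO and tomatine.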
# mTORC1 inh: mTORC1 pathway inhibition measured by phospho-rpS6. Tsc2-/- p53-/- MEF, phospho-rpS6 immunofluorescence/PI, 24 h. Potency, µM (top dose mostly 38.3 µM), usual class: inhibitors. actives 0.78% (n = 44,000). AID 493208; also: nearly all actives have a fitted effect of over 50% in size
#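 Readout is phospho-S6 Alexa 488 signal normalized to PI per well, reported as % active cells with thresholds set from rapamycin (7.5 nM) and DMSO controls. Cells: Tsc2-/-, p53-/- MEFs, 24 hrs compound at 37 C; PI cell number serves as viability.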
# p53null 32C kill: selectivity test: cytotoxicity in p53 null cells, permissive temperature. H1299-neo p53 null cells, ATP luminescence, 24 h, 32C. Potency, µM (top dose mostly 46.1 µM), most hits filed as cytotoxic. actives 0.62% (n = 55,000). AID 903; also: nearly all actives have a fitted effect of over 55% in size
#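 H1299-neo, 600 cells/well; overnight 37C; cpd up to 46 uM, 24 h at 32C; ATPlite luminescence after 20 min RT; normalized to DMSO (0%) and tamoxifen 100 uM (100% kill); Hill-fit AC50.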
# p53null 39C kill: p53 null cell cytotoxicity, nonpermissive temperature; Potency, µM (titrated, usually from 46.1 µM), most hits filed as cytotoxic; AID 904; H1299 p53-null (neo) cells, 39C, ATPlite viability, 24 h; actives 0.97% (n = 55,000); also: nearly all actives have a fitted effect of over 50% in size
#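 Luminescent ATP signal reported cell survival after H1299 lines (neo, p53 null; or p53 A138V) received up to 46 uM compound and 24 hr incubation at 39C.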
# PMP22 txn: modulators of PMP22 gene transcription in S16 Schwann cells; AID 1508649; S16 Pmp22-F2sN Schwann cells (luciferase reporters placed in the Pmp22 gene), FLuc/NLuc coincidence luminescence, 24 h; actives 2% (n = 43,000); Potency, µM (doses to about 57.5 µM), hits mostly inhibitors; active = clear falling dose curves in both reporters; inconclusive = both reporters move, but less clearly or upward; inactive = either reporter flat; the % is the NLuc reporter signal
#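 Luminescent read-out of sequential FLuc and NLuc signals from a reporter embedded in the Pmp22 3' UTR of S16 Schwann cells, taken after 24 h compound exposure at 37C; compounds reducing both signals score as inhibitors of expression.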
# NLuc saturating: inhibits NanoLuc at saturating substrate, PMP22 counter-screen | shares compounds with PMP22 txn | Secreted NLuc enzyme (filtered S16 cell medium), Nano-Glo luminescence | Potency, µM (titrated, usually from 57.5 µM), most hits filed as inhibitors | actives 4% (n = 690) | AID 1508638
# NLuc Km counter: inhibits NanoLuc under Km conditions, PMP22 counter-screen | Potency, µM (highest dose often 57.5 µM), usual class: inhibitors | secreted NLuc enzyme, coelenterazine luminescence, Km conditions | AID 1508639 | shares compounds with PMP22 txn | actives 5% (n = 690)
# FLuc counter: counter-screen for PMP22 expression modulators: firefly luciferase inhibition | Potency, µM (series often up to 57.5 µM), hits mostly inhibitors | purified P. pyralis FLuc, luminescence, 10 min | 690 tested, under 10 active | AID 1508640 | shares compounds with PMP22 txn
# Target sequence (P08659 whole entry, looked up): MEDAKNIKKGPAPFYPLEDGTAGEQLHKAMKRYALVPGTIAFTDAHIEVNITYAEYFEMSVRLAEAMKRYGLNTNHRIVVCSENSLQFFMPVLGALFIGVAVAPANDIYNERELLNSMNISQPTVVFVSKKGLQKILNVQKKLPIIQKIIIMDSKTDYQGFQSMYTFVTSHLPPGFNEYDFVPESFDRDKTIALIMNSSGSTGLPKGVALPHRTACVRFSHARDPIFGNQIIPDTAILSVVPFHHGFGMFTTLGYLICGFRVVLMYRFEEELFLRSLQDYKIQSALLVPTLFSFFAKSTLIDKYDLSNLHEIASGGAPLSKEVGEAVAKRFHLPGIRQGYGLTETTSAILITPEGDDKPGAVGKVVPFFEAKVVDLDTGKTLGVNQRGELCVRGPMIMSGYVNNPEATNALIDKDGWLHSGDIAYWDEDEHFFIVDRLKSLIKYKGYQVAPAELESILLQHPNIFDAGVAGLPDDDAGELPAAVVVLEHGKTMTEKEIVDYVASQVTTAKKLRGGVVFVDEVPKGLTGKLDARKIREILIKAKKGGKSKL
# S16 F2sN tox cnf: S16 Schwann cell cytotoxicity, confirmatory; shares compounds with PMP22 txn; S16 Schwann cells viability, CellTiter-Glo ATP luminescence, 24 h; Potency, µM (series often up to 57.5 µM), hits mostly cytotoxic; actives 7% (n = 690)
# PMP22 txn conf: confirmation of modulators of PMP22 gene transcription in S16 cells | Potency, µM (doses to about 57.5 µM), usual class: inhibitors | actives 22% (n = 690) | shares compounds with PMP22 txn | AID 1508646 | S16 Schwann cells Pmp22-F2sN, dual luciferase, 24 h; active = clear falling dose curves in both reporters; inconclusive = both reporters move, but less clearly or upward; inactive = either reporter flat; the % is the FLuc reporter signal
# PMP22 HiBiT cnf: confirmation of modulators of rat PMP22 protein expression; 95 tested, under 10 active; Potency, µM (top dose mostly 27.9 µM), actives largely listed as inhibitors; S16 Schwann cells Pmp22-HiBiT, luminescence, 48 h; shares compounds with PMP22 txn
# Target sequence (P25094 whole entry, looked up): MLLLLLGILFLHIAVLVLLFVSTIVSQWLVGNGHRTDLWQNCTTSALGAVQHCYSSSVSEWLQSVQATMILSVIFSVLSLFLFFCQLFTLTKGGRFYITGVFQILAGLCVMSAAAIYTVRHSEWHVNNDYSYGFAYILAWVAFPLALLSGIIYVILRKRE
# Hits are given with their value; . = inactive; ? = inconclusive; / = no result shown; [ ] = dose if it differs, or a comment. Hits are enriched below; roughly 3.1% of the tested compounds scored in any of these assays. Unless noted, calls follow the shape of the dose curve; as a rule, active = well fitted curve in the direction sought with a large enough effect; inconclusive = small, poorly fitted or top-dose-only effect, or another doubt; inactive = no such curve, though single readings can be large; an effect the other way counts as inactive or inconclusive.
SMILES,S16 F2sN tox,OvCa metastasis,mTORC1 inh,p53null 32C kill,p53null 39C kill,PMP22 txn,NLuc saturating,NLuc Km counter,FLuc counter,S16 F2sN tox cnf,PMP22 txn conf,others
Cc1ccc(C)c(NC(=O)Cn2c(=O)n(Cc3ccccc3)c(=O)c3oc4ccccc4c32)c1,.,.,.,.,.,19µM,.,.,.,?,?,PMP22 HiBiT cnf=?
Cc1ccc(CNC(=O)c2ccc(Cn3c(=O)c4ccccc4n(CC(=O)Nc4ccc(C)cc4C)c3=O)cc2)cc1,.,.,.,.,?,14µM,.,.,.,?,?,
CCOC(=O)c1cc(NC(=O)c2ccccc2)c(=O)n2c1oc1ccc(Cl)cc12,?,.,.,.,.,?,.,.,.,.,?,
CCc1ccccc1Nc1nn2c(=O)c3ccc(C(=O)NCc4ccccc4OC)cc3nc2s1,.,.,.,.,.,.,/,/,/,/,/,
Cc1c(Cl)cccc1N1C(N)=C(C#N)C(c2cc(CN3CCOCC3)cs2)C2=C1CCCC2=O (centres undefined),.,.,.,.[9.22 µM],.,7.2µM,?,?,.,.,.,
O=C(NCCCN1CCN(c2ccc(F)cc2)CC1)Nc1ccc(Cl)cc1,?,.,?,.,?,?,/,/,/,/,/,
Cc1ncc(-c2ccnc(Nc3ccc(S(C)(=O)=O)cc3)n2)n1C(C)C,/,.,/,/,/,/,/,/,/,/,/,
O=C(Nc1cccc(Cl)c1)c1cc(-c2ccc3c(c2)OCCO3)on1,.,.,.,?,?,.,/,/,/,/,/,
COc1ccc(Cl)cc1NC(=O)Cn1c(=O)n(-c2ccc(C)cc2)c(=O)c2ccc(C(=O)NCc3ccccc3Cl)cc21,.,.,.,.,?,10µM,.,.,.,31µM,11µM,
CCOC(=O)c1ccc(-c2ccc(/C=C(\C#N)C(=O)Nc3cccc(C)c3)o2)cc1,.,.,.,.,.,?,?,.,.,.,17µM,
CCOC(=O)c1c(S(=O)(=O)N2CCCC(C(=O)N3CCN(c4cccc(C)c4C)CC3)C2)c(C)n(C)c1C (centres undefined),.,.,.,.,.,17µM,?,?,.,.,.,
CCOC(=O)c1c(C)c(-c2ccccc2)n(CC(=O)Nc2cc(C)ccc2OC)c1C,.,.,.,.,.,9.46µM,.,.,.,.,?,
C[C@H](NC(=O)Cc1cc(F)cc(F)c1)C(=O)N[C@H](C(=O)OC(C)(C)C)c1ccccc1,/,.,/,/,/,/,/,/,/,/,/,
COCCNC(=O)c1cccc(Nc2nc3ccccc3n3nnnc23)c1,.,.,.,.,.,10.6µM,.,?,.,.,.,
CCN(CC)S(=O)(=O)c1ccc2c(c1)N(CC(=O)NCCCN1CCN(c3cc(Cl)ccc3C)CC1)C(=O)CO2,?,.,?,?,?,20µM,.,.,.,?,?,
CCN(c1ccc(C)cc1)S(=O)(=O)c1nnc(NC(=O)c2cccs2)s1,.,.,.,.,?,.,/,/,/,/,/,
COc1ccc(NCc2cc3cc4c(cc3n(CC(=O)Nc3ccc(F)cc3F)c2=O)OCO4)cc1,.,.,.,.,.,18µM,?,.,.,.,.,
Cc1c2cnn(CC(=O)NCc3ccccc3)c(=O)c2c(C)n1Cc1cccc(Cl)c1,.,.,?,.,?,12.9µM,.,.,.,.,?,
Cc1cc(Nc2cccc(Br)c2)n2c(nc3ccccc32)c1C#N,?,.,.,.,.,9µM,.,?,.,.,?,
CC[C@H]1OC(=O)[C@H](C)C(=O)[C@H](C)[C@@H](O[C@H]2O[C@H](C)C[C@H](N(C)C)[C@@H]2O)[C@](C)(OC)C[C@@H](C)C(=O)[C@H](C)[C@H]2N(CCCCn3cnc(-c4cccnc4)c3)C(=O)O[C@]12C,/,.,/,/,/,/,/,/,/,/,/,
Cc1nc2cnc3ccc(C#Cc4cccnc4)cc3c2n1-c1ccc(C(C)(C)C#N)cc1,/,.,/,/,/,/,/,/,/,/,/,
COc1ccc(CCNC(=O)Cn2c(-c3cccs3)cc3cc(F)ccc32)cc1OC,.,.,.,?,.,?,/,/,/,/,/,PMP22 HiBiT cnf=?
CC(=O)ON=C1C(c2c(O)[nH]c3cc(Br)ccc23)=Nc2ccccc21,/,.,/,/,/,/,/,/,/,/,/,
CC(C)c1cnn2c(NCc3ccccc3)cc(NCCCCCCN)nc12,/,.,/,/,/,/,/,/,/,/,/,
CCOc1ccccc1NC(=O)CSc1nc2c(oc3ccccc32)c(=O)n1Cc1ccco1,?,.,.,.,.,11µM,.,.,.,.,.,
Cc1oc(-c2cccc(Cl)c2)nc1CN1CCCC(C(=O)NCc2ccc(F)cc2)C1 (centres undefined),.,.,.,.,?,?,/,/,/,/,/,
CCC(CC)[C@H](NC(C)=O)[C@@H]1[C@H](O)[C@@H](C(=O)O)C[C@@H]1N=C(N)N,/,.,/,/,/,/,/,/,/,/,/,
CNCc1ccc(-c2[nH]c3cc(F)cc4c3c2CCNC4=O)cc1,/,.,/,/,/,/,/,/,/,/,/,
COc1cccc(NC(=O)CSc2ncc3c(n2)-c2ccc(Cl)cc2N(C)S3(=O)=O)c1,.,.,.,.,.,2.5µM,.,.,.,.,?,

# Screening results from PubChem BioAssay.
